The list is not random: actives were taken first. Their share in the collection is about 2.2%.
Abeta rescue: qHTS for compounds that reverse cellular toxicity of Amyloid beta (A-beta) peptide in yeast: Primary Screen; yeast expressing A-beta42, growth rescue, OD600, 48 h; response scale: 0% DMSO, 100% iron-clioquinol control; Potency, µM (highest dose often 46.1 µM), actives largely listed as activators; 0.063% of 410,000 active; AID 1347071, 2019; note: nearly all actives have a fitted effect of over 55% in size
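Growth rescue measured by 600 nm absorbance after 48 h yeast culture at 30 C with compound. Values normalized between DMSO and an equimolar ferric chloride plus clioquinol control.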
FUS suppressor: qHTS for Suppressors of FUS Proteinopathy: Primary screen using FUS-linked yeast assay; S. cerevisiae FUS-expressing, growth rescue, OD600, 24 h; Potency, µM (titrated, usually from 76.6 µM), usual class: activators; 0.24% of 390,000 active;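 note: plate controls were DMSO vehicle for no effect and reference control for full effect; nearly all actives have a fitted effect of over 55% in size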
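Restored growth of FUS-toxic S. cerevisiae, read as 600 nm absorbance after 24 h at 30C in galactose medium (starting OD 0.005). Controls CP55940 and DMSO.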
Mito fusion yeast: qHTS Assay for Small Molecule Inhibitors of Mitochondrial Division or Activators of Mitochondrial Fusion | S. cerevisiae fusion-defective mutant growth rescue, CellTiterGlo 48 h | Potency, µM (series often up to 46.1 µM), without a hit: at the top dose growth rescue (activation), actives largely listed as activators | 0.23% of 320,000 active | AID 485298, 2010; note: % of control where 0% means no effect; nearly all actives have a fitted effect of over 45% in size
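Read-out: ATP-based luminescence (CellTiterGlo, 10 min ambient) reporting growth of fusion-defective ts yeast after 48 hours at 37C on glycerol/ethanol YPEG medium in the presence of compound.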
TDP-43 yeast inh: qHTS of TDP-43 Inhibitors | AID 652104, 2013 | 1.8% of 410,000 active | Potency, µM (titrated, usually from 46.1 µM), for the others: top-dose growth rescue (activation), hits mostly activators | TDP-43 expressing yeast growth rescue, BacTiter-Glo, 24 h; note: % of control where 0% means no effect; nearly all actives have a fitted effect of over 50% in size
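Growth rescue of TDP-43-toxic yeast measured as ATP luminescence (BacTiter-Glo). Cells grown to mid-log in raffinose, induced in galactose at OD600=0.02, exposed to compound 24 hr at 30 deg C.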
aSyn yeast inh: qHTS of alpha-syn Inhibitors; Yeast expressing alpha-synuclein, growth rescue, BacTiter-Glo, 24 h; Potency, µM (series often up to 46.1 µM), for inactives: at the top dose growth rescue (activation), most hits filed as activators; 0.14% of 370,000 active; note: % of control where 0% means no effect; nearly all actives have a fitted effect of over 65% in size
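Screening used galactose-induced yeast with toxic alpha-synuclein levels, exposed to compound for 24 hr at 30 deg C. Cell growth, read with BacTiter-Glo luminescence, gave the measured signal.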
* marks the source's active call; other numbers are inactive results; i = inactive; ? = inconclusive; nt = not tested or not shown; [ ] = another dose, or the depositor's remark. Calls come from the whole dose curve; as a rule, active = well fitted curve in the direction sought with a large enough effect; inconclusive = small, poorly fitted or top-dose-only effect, or another doubt; inactive = no such curve, though single readings can be large; an effect the other way counts as inactive or inconclusive. Potency is the fitted concentration of half-maximal effect.

SMILES | Abeta rescue | FUS suppressor | Mito fusion yeast | TDP-43 yeast inh | aSyn yeast inh
Cc1cccc(-c2noc(CNC(=O)c3ccc(C)cc3C)n2)c1 | i | i | nt | 2.4% | nt
Cc1ccc(N2CCN(C(=O)NCc3noc4ccc(C)cc34)CC2)c(C)c1 | i | ? | nt | 20µM* | nt
CCN(CC)C(=O)c1ccc2c(c1)N(Cc1c(F)cccc1Cl)C(=O)c1ccccc1S2 | i | ? | nt | 22.4µM* | nt
Cc1c(C(=O)NCCSCc2c(F)cccc2Cl)cnn1-c1ccc(F)cc1 | i | i | -4.0% | -1.2% | 8.8%
O=[N+]([O-])c1cccc(NC(=S)N2CCCC2)c1 | i | i | -1.8% | -4.5% | -0.2%
CCN1C(=O)[C@H]2[C@@H](c3ccc(-c4cccc(Cl)c4)cc3)N[C@@](Cc3ccccc3)(C(=O)OC)[C@H]2C1=O | i | 14.1µM* | 23.4% | 2.8% | 16.3%
Cc1sc2ncnc(Sc3ccccc3C(=O)Nc3ccc(C#N)cc3)c2c1C | i | ? | 12.6µM* | ? | 8.8%
COc1cc(Nc2nc(SCc3ccccc3Cl)nc3ccccc23)cc(OC)c1 | i | ? | nt | 20µM* | nt
Cc1cc(N)n2ncc(-c3ccc(Cl)cc3)c2n1 | i | i | 20.4% | 8.91µM* | -11.7%
CC1=NN(/C(=N\c2nnc(C)s2)Nc2ccc(C(C)(C)C)cc2)[C@H](c2ccc(C)cc2)S1 | i | ? | 28.1% | 35.5µM* | -0.1%
O=C(COC(=O)CNS(=O)(=O)c1ccc(Br)cc1Cl)NCCc1ccccc1 | i | i | -1.3% | 10.5% | 3.7%
Cc1ccc(CNC(=O)c2ccc(CSCc3cccc(C)c3)o2)cc1 | i | i | nt | 35.5µM* | ?
Cc1cc(NCc2ccccn2)n2ncc(-c3ccc(Cl)cc3)c2n1 | i | i | 4.6% | 13.4%[1.82 µM] | 5.1%
CN(C)Cc1cn(-c2cccc(-c3noc4c3C(=O)N(CC(=O)N3CCOCC3)CC4)c2)nn1 | nt | i | nt | nt | nt
COc1ccc(N(CC(=O)Nc2ccc(Cl)cc2C)S(=O)(=O)c2ccccc2)c(OC)c1 | i | ? | nt | 8.4% | nt
COc1ccc(-c2nc(C(=O)Nc3ccc(C(C)=O)cc3)nn2-c2cccc(Cl)c2)cc1 | i | ? | nt | ? | nt
COCCNC(=O)c1ccc2c(c1)N(Cc1c(F)cccc1Cl)C(=O)c1ccccc1S2 | i | ? | nt | 2.3% | nt
COc1cccc(CC(=O)Nc2ccc3nc(Nc4cccc(C(F)(F)F)c4)cc(C)c3c2)c1 | i | i | nt | 27.7% | nt
Cc1ccc(N(C)S(=O)(=O)c2cccc(C(=O)Nc3nc4ccccc4[nH]3)c2)cc1 | i | nt | 20µM* | 21.5% | -0.6%
CCC(O)c1cc2c(cc1NC(=O)c1cccs1)OCCO2 (configuration not stated) | i[9.22 µM] | i | 9.3% | 16.4% | 6.0%
C#CCOc1ccc2c(C)cc(=O)oc2c1 | i | i | -7.5% | 20µM* | 0.1%
O=C(N/N=C/c1ccc(O)cc1)NC12CC3CC(CC(C3)C1)C2 | i | i | 2.3% | 11.2µM* | -8.0%
NNc1ccc(Cc2ccc(Cl)cc2Cl)nn1 | i | i | 0.7% | -6.3% | 0.9%
Cc1ccc(Sc2cnccc2C#N)cc1 | i | i | -22.3% | 12.6µM* | -2.6%
C=C(Cl)COc1ccc2c(C)cc(=O)oc2c1 | i | i | 1.8% | 10.6% | -0.2%
SMILES | Abeta rescue | FUS suppressor | Mito fusion yeast | TDP-43 yeast inh | aSyn yeast inh
CC(=O)C1=CCC(c2ccc(Cl)cc2)N(S(=O)(=O)c2ccccc2)C1 (configuration not stated) | i | i | nt | 14.1µM* | ?
CCc1ccc(NCc2cc3cc4c(cc3n(CC(=O)Nc3ccccc3OC)c2=O)OCCO4)cc1 | i | i | nt | 0.0% | 0.1%
Nc1nonc1C(=O)N/N=C/c1cc(Br)ccc1O | 10µM* | i | 25.7% | 2.82µM* | ?
Cc1cccc(OCC(=O)OCc2cc(=O)n3nc(C4CC4)sc3n2)c1 | i | i | nt | -13.2% | nt
O=C(NCCc1ccccc1)C(c1ccc(F)cc1)N(C(=O)c1csnn1)C1CC1 (configuration not stated) | i | i | -4.7% | -4.2% | 0.1%
COc1cccc(CNC(=O)C(Cc2ccccc2)n2cccc2)c1 (configuration not stated) | i | i | 10.3% | -5.6% | -4.3%
Cc1ccc(C)c(N2CCN(C(=O)NCc3noc4ccc(C)cc34)CC2)c1 | i | i | nt | ? | nt
O=C1NC2(CCc3ccccc3C2)C(=O)N1CCOc1cccc(Cl)c1 (configuration not stated) | ? | i | 15.2% | 20µM* | 14.7%
Cn1c(SCc2cccc(F)c2)nnc1-c1cnccn1 | i | i | 0.8% | 12.8% | 1.0%
COc1cc(C(=O)NC(=S)Nc2ccccc2N2CCOCC2)cc(OC)c1OC | i | i | 2.3% | -24.3% | -12.7%
CC1CCCC(NC(=O)COC(=O)c2ccc(N(C)C)cc2)C1C (configuration not stated) | i | i | 8.1% | 10µM* | nt
Cc1ccccc1OCC(=O)Nc1ccc2c(c1)OCCO2 | i | i | -3.5% | ? | 0.1%
O=C(Nc1nccs1)c1ccc(-c2ccc(F)c(Cl)c2)o1 | i | i | 11.9% | 12.6µM* | -10.1%
CCN(CC)C(=O)[C@H]1C[C@H](CC(=O)NCC23CC4CC(CC(C4)C2)C3)C(=O)N2CCc3c([nH]c4cc(-c5ccco5)ccc34)[C@]12C | i | i | nt | 20.4% | 1.2%
COc1ccc(Nc2nc(-c3ccccc3)c3ccccc3n2)cc1 | i | nt | 25.1µM* | 23.0% | 0.4%
COc1ccc(NC(=O)CNC(=O)Cn2cnc3sc4c(c3c2=O)CCCC4)cc1OC | i | i | -8.7% | -9.0% | 3.0%
O=C(Nc1nccs1)C1CCN(S(=O)(=O)c2c(Cl)cccc2Cl)CC1 | ? | i | 19.0% | 14.1µM* | 4.7%
Cc1nnc(N2C(=O)c3cccc4c([N+](=O)[O-])ccc(c34)C2=O)s1 | i | i | -10.8% | 12.6µM* | -2.4%
COc1cc(-c2ccc3c(=O)c4ccccc4n(C)c3c2)cc(OC)c1OC | i | ? | -1.2% | -52.3% | -23.2%
COc1ccc(Cl)cc1NC(=O)CN(c1cccc(C)c1C)S(=O)(=O)c1ccccc1 | i | 22.4µM* | nt | 15.4% | nt
Cc1ccc(S(=O)(=O)N(C)C)cc1NC(=O)CSc1nc2ncc(Cl)cc2[nH]1 | i | i | -1.7% | -8.9% | -6.9%
COc1ccc(O)c(/C=N/Nc2nc(Nc3ccccc3)nc(-n3nc(C)cc3C)n2)c1 | ? | i | -2.9% | 22.4µM* | 8.3%
CCOCCCNC(=S)N1CCN(c2nc(-c3ccc(F)cc3)cs2)CC1 | ? | i | -1.7% | 25.1µM* | 4.4%
COc1ccc2nc(N3C(=O)CC(C(C)c4ccccc4)C3=O)sc2c1 (configuration not stated) | i | nt | -9.2% | 11.2µM* | 1.4%
